# In PubChem BioAssay (NCATS):
# Values joined by “and” are separate entries in the source; they are usually repeats but may differ in a detail not shown here. Equal values may be shown once. Records with an inconclusive call do not appear. Where a call stands in place of a potency, no number is given. A structure can be active in one record and inactive in another. Active and inactive are the calls of the source. Unless noted, calls follow the shape of the dose curve; as a rule, active = well fitted curve in the direction sought with a large enough effect; inconclusive = small, poorly fitted or top-dose-only effect, or another doubt; inactive = no such curve, though single readings can be large; an effect the other way counts as inactive or inconclusive.
# Assays:
# [1] = qHTS assay for small molecule agonists of the antioxidant response element (ARE) signaling pathway (AID 651741; active = well fitted activation curve with a large enough effect in the signal ratio; the % refers to the signal ratio; also: potency is read from the fitted curve at half-maximal effect)
# Method in brief: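 Compounds in DMSO are pinned onto HepG2 ARE-bla cells (2,000/well) that were preincubated 5 h; plates stay 16 h at 37 C, then beta-lactamase activity is detected with LiveBLAzer B/G substrate by fluorescence.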
# [2] = qHTS assay for small molecule disruptors of the mitochondrial membrane potential - 1 hr assay (AID 651754; calls by dose curve; also: potency is read from the fitted curve at half-maximal effect; nearly all actives have a fitted effect of over 35% in size)
# Method in brief: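 HepG2, 2,000 cells/well, overnight attachment; cpd or DMSO 1 hr, 37C/5% CO2; Mito-MPS dye 30 min, 37C; fluorescence monomer (490/535) and aggregate (540/590).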
# [3] = qHTS assay for small molecule disruptors of the mitochondrial membrane potential - 5 hr assay (AID 651755; calls by dose curve; also: potency is read from the fitted curve at half-maximal effect; nearly all actives have a fitted effect of over 40% in size)
# Method in brief: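 HepG2 cells, attached overnight at 37C, were exposed to compound or DMSO for 5 hr at 37C, 5% CO2. Mito-MPS dye was then added for 30 min, and fluorescence read at 490/535 nm (monomers) and 540/590 nm (aggregates).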
# [4] = target: Nuclear receptor ROR-gamma (Homo sapiens) (UniProt P51449); assay: qHTS assay for small molecule antagonists of the retinoid-related orphan receptor gamma (ROR-gamma) signaling pathway (AID 651802); also: nearly all actives have a fitted effect of over 60% in size; also: potency is read from the fitted curve at half-maximal effect
# Method in brief: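 CHO, TET-inducible ROR + RORE-LUC reporter, 1536-well qHTS. Compound pinned, doxycycline added, 16hr 37C/5% CO2. ONE-Glo, 30 min RT, luminescence; signal drop scored as antagonism.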
# [5] = Cell Proliferation Assay against the TMD8 Cell Line (Caspase readout at 16 hrs) (AID 651712); also: potency is read from the fitted curve at half-maximal effect
# Method in brief: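 TMD8 cells (500/well) in phenol-red-free RPMI with glutamine, 5% FBS, were exposed to compounds for 16 h at 37 °C. Caspase 3/7 activation was read by Caspase-Glo luminescence; percent activity normalised to DMSO (0%) and 9.2 uM bortezomib final (100%).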
# [6] = Cell Proliferation Assay against the TMD8 Cell Line (Caspase readout at 8 hrs) (AID 651713); also: potency is read from the fitted curve at half-maximal effect
# Method in brief: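 Seed log-phase TMD8 cells, add compound by pin tool, incubate 8 h at 37C under 5% CO2, equilibrate to room temperature, add Caspase-Glo, wait 15 min, read luminescence; percent activity uses DMSO and 9.2 uM bortezomib controls.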
# [7] = target: Tyrosine-protein kinase Yes (Homo sapiens) (UniProt P07947); assay: qHTS for small molecule inhibitors of Yes1 kinase: Primary Screen (AID 686947); also: nearly all actives have a fitted effect of over 60% in size
# Method in brief: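 Yes1 (4 nM) preincubated 20 min with compound, then 60 min room-temperature reaction with 0.1 mM ATP and 0.3 mg/mL poly(E4Y) in pH 7.5 Tris, 10 mM MgCl2. ADP measured by ADP-Glo luminescence, normalised to enzyme/no-enzyme controls.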
# [8] = qHTS assay for small molecule activators of the nuclear factor-kappa B (NF-kB) signaling pathway (AID 651749; active = well fitted activation curve with a large enough effect in the signal ratio; the % refers to the signal ratio; also: series mostly up to about 77 µM); details: NF-kB-bla ME-180 cells, beta-lactamase FRET ratio, 16 h; stronger effect = higher value
# Method in brief: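 Screening used 2,000 ME-180 reporter cells per well exposed to pinned compound (23 nL) or DMSO; after 16 hr at 37C, beta-lactamase expression under NF-kB control was assessed through FRET.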
# [9] = target: Peroxisome proliferator-activated receptor alpha (Homo sapiens) (UniProt Q07869); assay: qHTS assay for small molecule agonists of the peroxisome proliferator-activated receptor alpha (PPARalpha) signaling pathway (AID 651778); details: PathHunter PPARalpha complementation, chemiluminescence, 6 h; max response: stronger effect = higher value
# Method in brief: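 Cells plated at 2,000/well and held overnight at 37 C, 5% CO2, then compound added by pin tool for 6 hr; after PathHunter detection reagent and 60 min at room temperature, chemiluminescence from enzyme complementation was read.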
# [10] = qHTS assay for small molecule agonists of the antioxidant response element (ARE) signaling pathway measured by Nrf2-dependant transcriptional activity (AID 720636; active = well fitted curve in the direction sought with a large enough effect in the repeat runs; an effect the other way counts as inactive or inconclusive; also: potency is read from the fitted curve at half-maximal effect;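 as to activation: HepG2 cells with an ARE-driven luciferase reporter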)
# Method in brief: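 Attachment 6 hr at 37 C, then compound versus DMSO vehicle for 16 hr in ARE-luc HepG2 cells (1% dialyzed FBS); luminescence recorded 30 min after ONE-Glo addition at room temperature.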
# [11] = qHTS assay for small molecule agonists of the antioxidant response element (ARE) signaling pathway measured by Nrf2-dependant transcriptional activity - cell viability counter screen (AID 720653; active = well fitted curve in the direction sought with a large enough effect in the repeat runs; an effect the other way counts as inactive or inconclusive); details: ARE-bla HepG2 viability, CellTiter-Glo ATP luminescence, 16 h; max response: stronger effect = lower value
# Method in brief: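 ARE-bla HepG2 cells (2,000/well) rested 5 hrs at 37C/5% CO2, then exposed to compounds in DMSO for 16 hrs. Viability was read in the same wells as intracellular ATP by luminescence, 30 min at room temperature after reagent addition.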
# [12] = target: Arylsulfatase A (Homo sapiens) (UniProt P15289); assay: qHTS screen for enhancers of Arylsulfatase A (ASA1): LOPAC Validation Assay (AID 720538)
# Method in brief: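 Enhancer assay in patient-derived MLD fibroblasts carrying ASA-I179S: 48 h compound exposure at 37 C, then 14 h room-temperature pNCS turnover (0.5 mM final) in lysis buffer. Read by fluorescence at 525/598 nm after NaOH stop.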
# [13] = qHTS for compounds that reverse cellular toxicity of Amyloid beta (A-beta) peptide in yeast: LOPAC Validation Assay (AID 720559)
# Method in brief: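 Rescue of A-beta toxicity was scored as yeast growth by 600 nm absorbance after 48 hr at 30 C with compound. Normalization used DMSO (negative) and equimolar ferric chloride plus clioquinol (positive).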
# [14] = qHTS for Activators of Parkin Expression: LOPAC Validation Assay (NLuc Reporter) (AID 720572)
# Method in brief: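 Neuronal line stably carrying a FLuc/NLuc coincidence reporter under the Parkin promoter, seeded 24 h, then dosed in 7-point series for 24 h at 37 C. NLuc luminescence read after FLuc; normalized to DMSO and positive control (100%).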
# [15] = target: T1, Hexokinase-4 (Homo sapiens) + Glucokinase regulatory protein (Homo sapiens) (UniProt P35557+Q14397); assay: qHTS assay for inhibitors of recombinant human GCK-GKRP interaction: Diaphorase-coupled assay (AID 743205)
# Method in brief: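 A kinetic fluorescence read (Ex 525/Em 590 nm, every minute for 30 minutes) tracked resorufin from a G6PDH-diaphorase coupled GCK reaction. It contained 10 nM GST-GCK, 10 nM FLAG-GKRP, 5 mM glucose, 0.4 mM ATP in Hepes pH 7.6. Normalized to with/without-enzyme DMSO controls.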
# [16] = target: T1, Hexokinase-4 (Homo sapiens) + Glucokinase regulatory protein (Homo sapiens); assay: qHTS assay for inhibitors of recombinant human GCK-GKRP interaction: ADP-Glo assay (AID 743206)
# Method in brief: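 GST-GCK and FLAG-GKRP (15 nM each in the dispensed mix, with 2 uM S6P) react with 0.4 mM ATP and 5 mM glucose (final) in Hepes pH 7.6 for 60 min at room temperature. ADP is measured by ADP-Glo luminescence.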
# [17] = qHTS assay for small molecule activators of the p53 signaling pathway (AID 651743; active = well fitted activation curve with a large enough effect in the signal ratio, not every such curve was filed as active; the % refers to the signal ratio; also: series mostly up to about 92 µM); details: HCT-116 p53RE-bla, beta-lactamase FRET ratio, 16 h; activation: stronger effect = higher value
# Method in brief: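 Cell-based beta-lactamase reporter (p53 response elements, HCT-116 background). After a 5-hour preincubation, cells received compound for 16 hours at 37 C; substrate development ran 2 hours at room temperature.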
# [18] = qHTS assay for environmental chemicals that activate the Aryl hydrocarbon Receptor (AhR) signaling pathway (AID 651777); details: 1A2-DRE human hepatoma cells, luciferase, 24 h; activation: stronger effect = higher value; also: nearly all actives have a fitted effect of over 15% in size
# Method in brief: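 Concentration–response screening used 1,200 1A2-DRE cells per well, 24 hr compound exposure (37 C, 5% CO2), and One-Glo luminescence as the AhR-driven CYP1A2 reporter signal.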
# [19] = qHTS assay to identify small molecules that stimulate interleukin-8 (IL-8) secretion (AID 651758; active = well fitted activation curve with a large enough effect in the signal ratio; the % refers to the signal ratio)
# Method in brief: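 THP-1, 2000 cells/well; cpd 16 h, 37 C; add cryptate + XL665 anti-IL-8 Abs; RT 1-3 h; TR-FRET read.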
# [20] = qHTS assay for small molecule antagonists of the retinoid-related orphan receptor gamma (ROR-gamma) signaling pathway - cell viability counter screen (AID 720652; active = well fitted curve in the direction sought with a large enough effect in the repeat runs; an effect the other way counts as inactive or inconclusive;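 also: series mostly up to about 92 µM; compound exposure lasted 16 hr before ATP read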)
# Method in brief: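 Luminescence from CellTiter-Glo after 30 min at room temperature reported cellular ATP as the cytotoxicity measure. Cells were the CHO reporter line with doxycycline-induced ROR-gamma expression, exposed to compound for 16 hr at 37 C.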
# Sequence of Peroxisome proliferator-activated receptor alpha (Homo sapiens) (Q07869 whole entry, looked up): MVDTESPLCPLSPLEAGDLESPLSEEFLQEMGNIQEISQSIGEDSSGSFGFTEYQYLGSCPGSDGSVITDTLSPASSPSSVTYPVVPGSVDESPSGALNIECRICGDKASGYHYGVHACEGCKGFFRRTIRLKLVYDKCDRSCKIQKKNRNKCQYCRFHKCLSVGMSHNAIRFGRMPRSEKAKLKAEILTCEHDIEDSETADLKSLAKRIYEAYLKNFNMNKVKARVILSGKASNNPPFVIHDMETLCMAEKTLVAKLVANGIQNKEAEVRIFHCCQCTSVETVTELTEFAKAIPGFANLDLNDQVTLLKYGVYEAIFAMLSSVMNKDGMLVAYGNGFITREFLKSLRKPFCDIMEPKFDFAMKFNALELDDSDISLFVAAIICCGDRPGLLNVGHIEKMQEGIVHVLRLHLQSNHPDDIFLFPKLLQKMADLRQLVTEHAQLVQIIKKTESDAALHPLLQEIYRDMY
# Sequence of Tyrosine-protein kinase Yes (Homo sapiens) (P07947 whole entry, looked up): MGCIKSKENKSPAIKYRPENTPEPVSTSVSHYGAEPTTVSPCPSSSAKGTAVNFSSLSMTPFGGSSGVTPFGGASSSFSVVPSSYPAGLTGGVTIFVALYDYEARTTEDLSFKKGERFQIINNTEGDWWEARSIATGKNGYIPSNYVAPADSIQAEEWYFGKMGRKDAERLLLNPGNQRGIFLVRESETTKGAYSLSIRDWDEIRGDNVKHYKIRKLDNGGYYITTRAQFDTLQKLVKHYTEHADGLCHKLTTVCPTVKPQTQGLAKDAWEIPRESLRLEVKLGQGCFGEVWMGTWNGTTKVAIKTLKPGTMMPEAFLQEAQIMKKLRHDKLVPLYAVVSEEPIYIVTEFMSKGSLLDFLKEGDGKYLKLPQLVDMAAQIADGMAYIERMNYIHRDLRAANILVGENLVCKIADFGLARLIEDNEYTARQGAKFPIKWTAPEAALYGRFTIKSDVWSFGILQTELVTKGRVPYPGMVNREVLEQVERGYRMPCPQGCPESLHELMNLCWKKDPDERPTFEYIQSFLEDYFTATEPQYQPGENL
# T1 sequence (P35557 whole entry, looked up): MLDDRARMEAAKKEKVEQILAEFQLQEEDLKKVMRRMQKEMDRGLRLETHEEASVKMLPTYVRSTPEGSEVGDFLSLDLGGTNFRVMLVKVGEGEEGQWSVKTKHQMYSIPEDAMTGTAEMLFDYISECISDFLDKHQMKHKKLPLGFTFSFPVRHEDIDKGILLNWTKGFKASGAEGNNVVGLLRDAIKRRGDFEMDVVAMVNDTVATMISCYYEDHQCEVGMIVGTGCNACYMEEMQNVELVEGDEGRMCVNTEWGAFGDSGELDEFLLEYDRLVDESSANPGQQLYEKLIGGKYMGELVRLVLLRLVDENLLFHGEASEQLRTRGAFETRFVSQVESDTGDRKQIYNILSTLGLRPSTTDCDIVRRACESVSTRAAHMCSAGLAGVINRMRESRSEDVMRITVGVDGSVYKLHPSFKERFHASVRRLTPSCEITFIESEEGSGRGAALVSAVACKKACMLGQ
# T1 sequence (Q14397 whole entry, looked up): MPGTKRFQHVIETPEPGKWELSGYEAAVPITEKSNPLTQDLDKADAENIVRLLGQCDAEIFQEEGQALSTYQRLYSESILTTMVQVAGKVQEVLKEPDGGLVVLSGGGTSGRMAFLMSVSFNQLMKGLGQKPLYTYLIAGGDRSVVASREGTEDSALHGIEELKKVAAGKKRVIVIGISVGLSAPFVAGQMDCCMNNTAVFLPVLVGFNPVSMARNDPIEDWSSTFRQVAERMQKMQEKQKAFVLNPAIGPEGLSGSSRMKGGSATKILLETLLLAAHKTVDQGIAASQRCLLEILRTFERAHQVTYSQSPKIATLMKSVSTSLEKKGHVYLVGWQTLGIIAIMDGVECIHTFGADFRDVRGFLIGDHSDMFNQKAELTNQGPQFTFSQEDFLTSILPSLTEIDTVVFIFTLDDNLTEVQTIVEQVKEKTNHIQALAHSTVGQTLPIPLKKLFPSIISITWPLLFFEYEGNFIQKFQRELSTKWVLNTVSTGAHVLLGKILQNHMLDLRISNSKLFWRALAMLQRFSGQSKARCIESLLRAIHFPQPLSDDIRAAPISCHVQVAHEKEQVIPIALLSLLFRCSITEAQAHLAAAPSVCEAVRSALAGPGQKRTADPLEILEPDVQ
# Sequence of Nuclear receptor ROR-gamma (Homo sapiens) (P51449 whole entry, looked up): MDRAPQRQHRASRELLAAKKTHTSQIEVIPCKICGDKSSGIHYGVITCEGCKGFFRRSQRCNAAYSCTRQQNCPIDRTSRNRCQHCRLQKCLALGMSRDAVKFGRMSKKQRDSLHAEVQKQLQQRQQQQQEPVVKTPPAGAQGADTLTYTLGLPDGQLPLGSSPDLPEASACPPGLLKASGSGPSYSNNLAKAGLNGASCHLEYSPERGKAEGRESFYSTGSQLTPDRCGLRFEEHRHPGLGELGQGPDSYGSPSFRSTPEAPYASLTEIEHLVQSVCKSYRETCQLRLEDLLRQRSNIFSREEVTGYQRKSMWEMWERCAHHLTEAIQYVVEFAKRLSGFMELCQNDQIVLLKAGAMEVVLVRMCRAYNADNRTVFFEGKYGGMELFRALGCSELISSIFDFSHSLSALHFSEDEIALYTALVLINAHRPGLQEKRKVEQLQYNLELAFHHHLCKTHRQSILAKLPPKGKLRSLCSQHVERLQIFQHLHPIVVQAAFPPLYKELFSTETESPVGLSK
# Sequence of Arylsulfatase A (Homo sapiens) (P15289 whole entry, looked up): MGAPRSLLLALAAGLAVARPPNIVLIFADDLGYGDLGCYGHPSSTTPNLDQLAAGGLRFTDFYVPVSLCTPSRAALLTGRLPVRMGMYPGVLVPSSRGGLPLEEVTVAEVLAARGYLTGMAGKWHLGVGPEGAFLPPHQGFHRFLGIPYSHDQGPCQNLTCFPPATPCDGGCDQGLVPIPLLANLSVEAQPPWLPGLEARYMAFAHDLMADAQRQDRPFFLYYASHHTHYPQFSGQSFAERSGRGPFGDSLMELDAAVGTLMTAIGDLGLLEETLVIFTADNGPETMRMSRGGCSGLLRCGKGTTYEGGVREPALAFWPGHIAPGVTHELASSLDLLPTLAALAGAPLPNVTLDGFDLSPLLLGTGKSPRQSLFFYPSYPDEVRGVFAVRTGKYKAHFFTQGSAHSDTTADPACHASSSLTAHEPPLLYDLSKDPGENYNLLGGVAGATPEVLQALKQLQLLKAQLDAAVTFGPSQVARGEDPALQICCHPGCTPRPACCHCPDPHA
structure (smiles),measurement,setting,value
CC(C)C(=O)Nc1ccc([N+](=O)[O-])c(C(F)(F)F)c1,Potency,[1],61.1 µM (active) and 66.8 µM (active)
same,Potency,[2],42.2 µM (active)
same,Potency,[3],42.2 µM (active)
same,Potency,[4],23.7 µM (active)
CNC(=O)N1N=C(c2ccc(N)cc2)c2cc3c(cc2CC1C)OCO3 (configuration not stated),Potency,[5],18.7 µM (active)
same,Potency,[6],inactive
Cn1c(CCCC(=O)O)nc2cc(N(CCCl)CCCl)ccc21,Potency,[5],inactive
same,Potency,[6],inactive
same,Potency,[7],inactive
Oc1cc(Cl)ccc1Oc1ccc(Cl)cc1Cl,Potency,[1],54.5 µM (active)
same,activation,[8],2.77% (inactive)
same,max response,[9],13.1% (inactive)
same,Potency,[10],inactive
same,max response,[11],-9.95% (inactive)
COC[C@H]1OC(=O)c2coc3c2[C@@]1(C)C1=C(C3=O)C2CCC(=O)[C@@]2(C)C[C@H]1OC(C)=O (some centres not stated),Potency,[6],23.5 µM (active)
same,Potency,[7],inactive
same,Potency,[12],inactive
same,outcome,[13],inactive
same,outcome,[14],inactive
same,outcome,[15],inactive
same,outcome,[16],inactive
Cn1cc(C2=C(c3cn(C4CCN(Cc5ccccn5)CC4)c4ccccc34)C(=O)NC2=O)c2ccccc21,Potency,[5],16.6 µM (active)
same,Potency,[7],inactive
O=C(O)C(=O)c1cn(Cc2ccccc2)c2ccc(-c3ccc(OC(F)(F)F)cc3)cc12,Potency,[6],inactive
CN(C)CCN(C)CCc1ccc(Cl)c(Cl)c1,Potency,[5],inactive
same,Potency,[6],inactive
same,Potency,[7],inactive
Nc1ccncc1,Potency,[1],inactive
same,activation,[17],2.37% (inactive)
same,activation,[8],-0.507% (inactive)
same,activation,[18],-2.98% (inactive)
same,max response,[9],0.27% (inactive)
same,Potency,[12],inactive
same,outcome,[13],inactive
same,outcome,[14],inactive
same,Potency,[10],inactive
same,outcome,[15],inactive
same,outcome,[16],inactive
Oc1cccc2cccnc12,Potency,[1],37.6 µM (active) and 66.8 µM (active)
same,activation,[17],-0.845% (inactive) and 2.31% (inactive)
same,Potency,[19],inactive
same,activation,[18],0.681% (inactive) and 3.98% (inactive)
same,max response,[9],-5% (inactive) and -2.57% (inactive)
same,Potency,[4],inactive and 3.35 µM (active)
same,Potency,[10],42.2 µM (active)
same,Potency,[20],inactive
same,max response,[11],-16.3% (inactive)
